In PubChem BioAssay (NCI):
Compounds without any hit were thinned out: in the full panel of roughly 79,000, 15% have a hit. Activity calls are given as the source filed them. Rule as the data show it: active = growth inhibition above about 70%; inactive = the rest.

How the values were obtained:
[1] = NCI Yeast Anticancer Drug Screen. Data for the wt1 strain (AID 149);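 also: 0% = growth of vehicle-treated wt1 cultures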; conditions: S. cerevisiae wt1 strain (SPY 50644) growth inhibition, active compounds read high
Outline: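 Yeast wt1 strain exposed to compounds; growth inhibition measured relative to vehicle-treated controls.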

[2] = NCI Yeast Anticancer Drug Screen. Data for the rad50EPP+ strain (AID 151);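 also: 0% = growth of vehicle-treated control cultures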; conditions: S. cerevisiae rad50 mutant strain, active compounds read high
Outline: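 One strain with a rad50 alteration (rad50EPP+) was compound-treated, its growth then compared to that of vehicle controls.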

[3] = NCI Yeast Anticancer Drug Screen. Data for the mgt1 strain (AID 153); conditions: S. cerevisiae mgt1 mutant growth inhibition, active compounds read high
Outline: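 After exposure of the mgt1 yeast mutant to compound, growth was measured and reported as inhibition compared with vehicle controls.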

[4] = NCI Yeast Anticancer Drug Screen. Data for the rad50 strain (AID 155);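 also: 0% = growth of vehicle-only cultures of the same strain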; conditions: S. cerevisiae rad50 strain growth inhibition, active compounds read high
Outline: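 Yeast carrying a defined DNA repair defect were exposed to test compounds, and growth was compared with vehicle-treated controls to give percent inhibition.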

[5] = NCI Yeast Anticancer Drug Screen. Data for the mec2-1 strain (AID 157); conditions: S. cerevisiae mec2-1 strain, active compounds read high
Outline: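 Test agents were screened against the mec2-1 yeast strain, with defined DNA repair or cell cycle alteration. Growth was scored as inhibition against vehicle-only controls.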

[6] = NCI Yeast Anticancer Drug Screen. Data for the rad14 strain (AID 159);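 also: 0% = growth of vehicle-treated control cultures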; conditions: S. cerevisiae rad14 strain growth inhibition, active compounds read high
Outline: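 Yeast cells carrying a defined DNA-repair defect were exposed to compounds, and growth inhibition was calculated relative to vehicle-treated control cultures.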

[7] = NCI Yeast Anticancer Drug Screen. Data for the sgs1 mgt1 strain (AID 161);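 also: 0% = growth of cultures given vehicle only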; conditions: S. cerevisiae sgs1 mgt1 strain, active compounds read high
Outline: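 Genetically altered yeast, compound exposure, growth inhibition relative to vehicle.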

[8] = NCI Yeast Anticancer Drug Screen. Data for the CLN2oe strain (AID 163);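 also: 0% = growth of vehicle-only control cultures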; conditions: S. cerevisiae CLN2oe strain, active compounds read high
Outline: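 Here, growth inhibition in a cell-cycle-altered yeast strain after compound exposure was quantified against vehicle control growth.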

[9] = NCI Yeast Anticancer Drug Screen. Data for the cln2 rad14 strain (AID 165);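 also: 0% = growth equal to vehicle treated cultures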; conditions: S. cerevisiae cln2 rad14 strain, active compounds read high
Outline: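 Growth of compound-exposed yeast (cln2 rad14 genotype) measured and expressed as inhibition relative to vehicle.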

[10] = NCI Yeast Anticancer Drug Screen. Data for the bub3 strain (AID 167); conditions: S. cerevisiae bub3 mutant strain, active compounds read high
Outline: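 Compounds were applied to a genetically altered yeast strain carrying a cell-cycle control defect. Growth inhibition was scored against vehicle-treated controls.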

[11] = NCI Yeast Anticancer Drug Screen. Data for the wt2 strain (AID 169);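 also: 0% = growth of vehicle-treated yeast cultures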; conditions: S. cerevisiae wt2 strain growth inhibition, active compounds read high
Outline: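 Genetically defined yeast strains from a DNA-repair/cell-cycle panel were used. Compound-exposed yeast growth was measured, and the inhibition was calculated relative to vehicle treatment.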

[12] = NCI Yeast Anticancer Drug Screen. Data for the mlh1 strain (AID 171);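 also: 0% = growth of vehicle-treated control cultures of the same strain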; conditions: S. cerevisiae mlh1 strain growth inhibition, active compounds read high
Outline: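 Here the genetically defined yeast mutant is grown with each compound, and the extent to which its growth falls below that of vehicle-exposed cells is reported.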

[13] = NCI Yeast Anticancer Drug Screen. Data for the mlh1 rad18 strain (AID 175); conditions: S. cerevisiae mlh1 rad18 strain growth inhibition, active compounds read high
Outline: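 In this whole-cell yeast screen, a strain with altered DNA damage repair is challenged with compound, and its growth is measured against matched vehicle-treated controls.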

[14] = NCI Yeast Anticancer Drug Screen. Data for the rad18 strain (AID 177); conditions: S. cerevisiae rad18 mutant growth inhibition, active compounds read high
Outline: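 Screen uses a yeast strain with a defined lesion in DNA damage repair; compound effect is read as loss of growth compared to untreated vehicle cultures.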

[15] = NCI Yeast Anticancer Drug Screen. Data for the sgs1 strain (AID 173);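 also: 0% = growth of vehicle-only control cultures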; conditions: S. cerevisiae sgs1 mutant, active compounds read high
Outline: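 Relative growth inhibition, referenced to vehicle, was determined in a yeast strain with a defined alteration affecting DNA damage repair or cell cycle control after compound exposure.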

[16] = at 5.0 µM (retest, dose inferred, filed as 0.5)
[17] = at 50.0 µM (retest, dose inferred, filed as 5.0)

Measured: growth inhibition

CC(Cc1ccccc1)N(C)Cc1nc(C2CCC([N+](=O)[O-])O2)no1 (stereo unspecified)
active: [4]; [17] 95% | [4]; at 50.0 µM 84.7% | [4]; at 100.0 µM 81% | [5]; [17] 98% | [6]; at 33.0 µM 70% | [6]; at 100.0 µM 93% | [7]; [17] 99% | [7]; at 50.0 µM 85.3% | [8]; at 100.0 µM 93% | [9]; [17] 94% | [9]; at 50.0 µM 88% | [10]; [17] 100% | [10]; at 50.0 µM 90% | [10]; at 100.0 µM 79% | [13]; [17] 97% | [13]; at 50.0 µM 80.2% | [14]; at 33.0 µM 86% | [14]; at 100.0 µM 95%
inactive: [1]; at 1.2 µM -1% | [1]; at 3.7 µM 0% | [1]; at 11.0 µM 2% | [1]; at 33.0 µM 3% | [1]; at 100.0 µM 8% | [2]; at 1.2 µM 5% | [2]; at 3.7 µM 14% | [2]; at 11.0 µM 27% | [2]; at 33.0 µM 44% | [2]; at 100.0 µM 42% | [3]; at 1.2 µM 1% | [3]; at 3.7 µM -1% | [3]; at 11.0 µM 13% | [3]; at 33.0 µM 25% | [3]; at 100.0 µM 49% | [4]; at 1.2 µM 4% | [4]; at 3.7 µM 10% | [4]; [16] 17% | [4]; at 11.0 µM 10% | [4]; at 33.0 µM 46% | [5]; at 1.2 µM 4% | [5]; at 3.7 µM 2% | [5]; [16] 18% | [5]; at 11.0 µM 4% | [5]; at 33.0 µM 17% | [5]; at 50.0 µM 66% | [5]; at 100.0 µM 33% | [6]; at 1.2 µM 5% | [6]; at 3.7 µM 14% | [6]; at 11.0 µM 45% | [7]; [16] 35% | [8]; at 1.2 µM -1% | [8]; at 3.7 µM 1% | [8]; at 11.0 µM 8% | [8]; at 33.0 µM 48% | [9]; [16] 5% | [10]; at 1.2 µM 0% | [10]; at 3.7 µM 9% | [10]; [16] -16% | [10]; at 11.0 µM 20% | [10]; at 33.0 µM 54% | [11]; at 1.2 µM 0% | [11]; at 3.7 µM 3% | [11]; at 11.0 µM 9% | [11]; at 33.0 µM 27% | [11]; at 100.0 µM 34% | [12]; at 1.2 µM -1% | [12]; at 3.7 µM -3% | [12]; at 11.0 µM 2% | [12]; at 33.0 µM 14% | [12]; at 100.0 µM 17% | [13]; [16] 47% | [14]; at 1.2 µM 14% | [14]; at 3.7 µM 36% | [14]; at 11.0 µM 69%

CNCC(O)c1ccc(O)c(O)c1.[Pt].c1ccc([PH+](c2ccccc2)c2ccccc2)cc1.c1ccc([PH+](c2ccccc2)c2ccccc2)cc1
active: [2]; at 100.0 µM 93% | [4]; at 33.0 µM 96% | [4]; [17] 99% | [4]; at 50.0 µM 99% | [4]; at 100.0 µM 96% | [5]; [17] 99% | [5]; at 50.0 µM 98.8% | [5]; at 100.0 µM 97% | [6]; at 33.0 µM 98% | [6]; at 100.0 µM 96% | [7]; at 50.0 µM 99.1% | [8]; at 33.0 µM 93% | [8]; at 100.0 µM 96% | [9]; [17] 99% | [9]; at 50.0 µM 98.8% | [10]; at 33.0 µM 75% | [10]; [17] 99% | [10]; at 50.0 µM 98.8% | [10]; at 100.0 µM 96% | [11]; at 33.0 µM 98% | [11]; at 100.0 µM 98% | [12]; at 33.0 µM 91% | [12]; at 100.0 µM 97% | [15]; at 33.0 µM 86% | [15]; at 100.0 µM 97% | [13]; [17] 99% | [13]; at 50.0 µM 99% | [14]; at 33.0 µM 80% | [14]; at 100.0 µM 96%
inactive: [1]; at 1.2 µM -1% | [1]; at 3.7 µM -2% | [1]; at 11.0 µM -2% | [1]; at 33.0 µM 8% | [1]; at 100.0 µM 53% | [2]; at 1.2 µM 2% | [2]; at 3.7 µM -3% | [2]; at 11.0 µM -21% | [2]; at 33.0 µM 11% | [4]; at 1.2 µM -1% | [4]; at 3.7 µM -3% | [4]; [16] -8% | [4]; at 11.0 µM -1% | [5]; at 1.2 µM 3% | [5]; at 3.7 µM 6% | [5]; [16] -8% | [5]; at 11.0 µM 4% | [5]; at 33.0 µM 65% | [6]; at 1.2 µM -1% | [6]; at 3.7 µM -3% | [6]; at 11.0 µM 4% | [7]; [16] -2% | [7]; [17] -7% | [8]; at 1.2 µM 0% | [8]; at 3.7 µM -8% | [8]; at 11.0 µM 3% | [9]; [16] 17% | [10]; at 1.2 µM 0% | [10]; at 3.7 µM 1% | [10]; [16] -18% | [10]; at 11.0 µM -3% | [11]; at 1.2 µM -2% | [11]; at 3.7 µM -2% | [11]; at 11.0 µM 8% | [12]; at 1.2 µM -3% | [12]; at 3.7 µM -1% | [12]; at 11.0 µM 8% | [15]; at 1.2 µM 2% | [15]; at 3.7 µM 4% | [15]; at 11.0 µM 15% | [13]; [16] 13% | [14]; at 1.2 µM 0% | [14]; at 3.7 µM 2% | [14]; at 11.0 µM 19%
